# Measurements reported in PubChem BioAssay (EPA / NIEHS).
# Activity calls are given as the source filed them. The calls were made as follows: active = hit-call score of the fitted dose curve at least 0.9, where 1 is the maximum; inactive = score below 0.9.
# Read-out: ATP-citrate lyase (ACLY), ACLY (gene 47)
# Experiment: LTEA_HepaRG_ACLY: Life Technologies and Expression Analysis (LTEA) Assay for ATP-citrate lyase (ACLY) using HepaRG (AID 2283466)
# Conditions: mRNA level, 48 h; actives raise or lower the signal
# Protocol: LTEA_HepaRG is a cell based, multiplexed-readout assay that uses HepaRG, a human liver cell line, with measurements taken at 48 hours after chemical dosing on a 96-well plate.LTEA_HepaRG_ACLY is one of 102 assay component(s) measured in the LTEA HepaRG cell culture assay. It is a marker of Steatosis.Data from the assay component LTEA_HepaRG_ACLY was analyzed into 1 endpoint. This assay endpoint, LTEA_HepaRG_ACLY, was analyzed with bidirectional fitting relative to DMSO as the negative control and baseline of activity. Using a type of inducible reporter, measures of mRNA induction for gain or loss-of-signal activity can be used to understand regulation of transcription factor activity. To generalize the intended target to other relatable targets, this assay endpoint is annotated to the lyase intended target family, where the subfamily is steatosis.
# A total of 1060 chemcials from the ToxCast library were tested in eight-point concentration-response experiments. Cell culture and cytotoxicity assays were conducted at Thermo Fisher Scientific's Custom Services facility (Madison, WI). A single lot of human HepaRG cells (Thermo Fisher Scientific, Frederick, MD) was used for the cell culture experiments. 96-well format collagen type I coated plates of human HepaRG cells were prepared using established methods. Briefly, cryopreserved HepaRG cells were thawed, plated at a density of approximately 100,000 cells/well in HepaRG Thaw, Plate, and General Purpose media (HPRG770, Thermo Fisher Scientific), and incubated for 48 hours. 0.5% DMSO was selected as vehicle control to balance the requisite need of DMSO in HepaRG cultures to maintain differentiation (for example, baseline metabolism, proportions of hepatocytes vs. cholangiocytes), while enabling further hepatic receptor pathway activation (for example, PXR and CAR) in response to chemical exposure. 48 hours after plating, the culture medium was replaced with HepaRG Serum-Free Incudtion Media. Cells were exposed to each test chemical in duplicate and maintained in CO2 incubators for another 48 hours. Chemical plates were thawed to room temperature and 200x concentrations of treatment groups were prepared. 8-point conentration-reponse curves were made with the highest exposure at 100 uM, followed by half-log dilutions, all in 0.5% DMSO. Each test plate contained variouse controls, induction positive controls (1mM phenobarbital), cytotoxicity positive controls ([…] aflatoxin B1), vehicle controls (0.5% DMSO), and total lysis controls (0.5% DMSO). Cell morphology images were taken using an Essen IncuCyte FLR automated microscope, with six 96-well plates imaged in about 24 minutes. Images were captured and exported and JPEG files. Spent culture media was transfered to black-well plates for the LDH assay, and remaining media was sorted at -80 C for later use. Cells were treated with RLT buffer and frozen until shipped for gene expression analysis. Total RNA was isolated from the cell suspension in 75 uL of Buffer RLT (Qiagen, Germantown, MD 20874) by Quintiles/Expression Analysis (Durham, NC) using a custom isolation procedure. Total RNA from each plate well was transferred to a preamplification plate. Fluidigm's 96.96 Dynamic ArrayTM (Fluidigm, Amsterdam, the Netherlands) technology was used for gene expression analyses by quantitative reverse transcription polymerase chain reaction (qRT-PCR, performed by Quintiles/Expression Analysis, Durham, NC)89. Standard TaqManTM Assays (Applied Biosystems/ThermoFisher Scientific, Foster City, CA) were used to assess the expression of 93 genes selected based on their selectivity and sensitivity to important hepatic receptors known to be modulated by environmental chemicals; importance in human hepatocyte functionality; and hepatotoxicity. […]
Structure (SMILES),outcome,AC50
CCCCCCCCCCCCOS(=O)(=O)O,inactive,
CCCCc1oc2ccccc2c1C(=O)c1cc(I)c(OCCN(CC)CC)c(I)c1,,59.4 µM (active)
CCCCCCCCCCCCCCC,inactive,
CCCCC=O,inactive,
CCCCC(CC)C(=O)O (stereo not given),inactive,
CS(=O)(=O)c1ccc([C@@H](CC2CCCC2)C(=O)Nc2cnccn2)cc1Cl,inactive,
CN(Cc1cnc2nc(N)nc(N)c2n1)c1ccc(C(=O)N[C@@H](CCC(=O)O)C(=O)O)cc1,inactive,
CN(C)CCOC(c1ccccc1)c1ccccc1,,81.6 µM (active)
N=C(N)c1ccc(OCCCCCOc2ccc(C(=N)N)cc2)cc1,,35.9 µM (active)
O=C1NS(=O)(=O)c2ccccc21,inactive,
O=C(CCCN1CCC(O)(c2ccc(Cl)cc2)CC1)c1ccc(F)cc1,,32 µM (active)
OCC(CO)(CBr)CBr,inactive,
O=C(c1ccccc1)c1ccccc1,inactive,
CC(=O)Nc1ccc(O)cc1,inactive,
Cc1[nH]nc2c1N=C(c1ccccc1Cl)c1cc([N+](=O)[O-])ccc1N2,inactive,
